# Laboratory results as given in PubChem BioAssay (NCI).
# Compounds without any hit were thinned out: in the full panel of roughly 79,000, 15% have a hit. Values without a mark were called inactive. Calls of active or inactive are those of the source. Rule as the data show it: active = growth inhibition above about 70%; inactive = the rest.
# Key:
# [1] = NCI Yeast Anticancer Drug Screen. Data for the rad52 strain (AID 147);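 also: 0% = growth of vehicle-treated control cultures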; settings: S. cerevisiae rad52 mutant growth inhibition, active compounds read high
# How it was run: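 Compounds are applied to a genetically defined yeast strain lacking normal DNA damage repair, and inhibition of growth is expressed relative to cultures given vehicle only.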
# [2] = NCI Yeast Anticancer Drug Screen. Data for the wt1 strain (AID 149);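 also: 0% = growth of vehicle-treated wt1 cultures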; settings: S. cerevisiae wt1 strain (SPY 50644) growth inhibition, active compounds read high
# How it was run: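 Yeast wt1 strain exposed to compounds; growth inhibition measured relative to vehicle-treated controls.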
# [3] = NCI Yeast Anticancer Drug Screen. Data for the rad50EPP+ strain (AID 151);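 also: 0% = growth of vehicle-treated control cultures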; settings: S. cerevisiae rad50 mutant strain, active compounds read high
# How it was run: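 Compounds were applied to the rad50EPP+ yeast strain, which bears a defined DNA repair alteration, and growth inhibition was determined relative to vehicle-treated cultures.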
# [4] = NCI Yeast Anticancer Drug Screen. Data for the mgt1 strain (AID 153); settings: S. cerevisiae mgt1 mutant growth inhibition, active compounds read high
# How it was run: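 Strain: mgt1 yeast, one of a set carrying defined DNA damage repair or cell cycle control alterations. Compound-treated growth compared with vehicle.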
# [5] = NCI Yeast Anticancer Drug Screen. Data for the rad50 strain (AID 155);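 also: 0% = growth of vehicle-only cultures of the same strain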; settings: S. cerevisiae rad50 strain growth inhibition, active compounds read high
# How it was run: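 Yeast carrying a defined DNA repair defect were exposed to test compounds, and growth was compared with vehicle-treated controls to give percent inhibition.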
# [6] = NCI Yeast Anticancer Drug Screen. Data for the mec2-1 strain (AID 157); settings: S. cerevisiae mec2-1 strain, active compounds read high
# How it was run: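 Strain: mec2-1 (DNA repair/cell cycle alteration). Compound exposure, then growth measured; inhibition expressed relative to vehicle.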
# [7] = NCI Yeast Anticancer Drug Screen. Data for the rad14 strain (AID 159);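 also: 0% = growth of vehicle-treated control cultures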; settings: S. cerevisiae rad14 strain growth inhibition, active compounds read high
# How it was run: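 Yeast cells carrying a defined DNA-repair defect were exposed to compounds, and growth inhibition was calculated relative to vehicle-treated control cultures.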
# [8] = NCI Yeast Anticancer Drug Screen. Data for the sgs1 mgt1 strain (AID 161);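 also: 0% = growth of cultures given vehicle only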; settings: S. cerevisiae sgs1 mgt1 strain, active compounds read high
# How it was run: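 Inhibition of yeast growth, normalised to vehicle-treated controls, is reported for a strain bearing genetic alterations in DNA damage repair.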
# [9] = NCI Yeast Anticancer Drug Screen. Data for the CLN2oe strain (AID 163);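 also: 0% = growth of vehicle-only control cultures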; settings: S. cerevisiae CLN2oe strain, active compounds read high
# How it was run: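 Growth of a genetically modified yeast strain is measured after compound exposure and compared with cultures given vehicle alone.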
# [10] = NCI Yeast Anticancer Drug Screen. Data for the cln2 rad14 strain (AID 165);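 also: 0% = growth equal to vehicle treated cultures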; settings: S. cerevisiae cln2 rad14 strain, active compounds read high
# How it was run: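 Compounds are applied to the cln2 rad14 yeast strain, and growth is then compared with that of vehicle-treated cultures to give inhibition.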
# [11] = NCI Yeast Anticancer Drug Screen. Data for the bub3 strain (AID 167); settings: S. cerevisiae bub3 mutant strain, active compounds read high
# How it was run: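 Compounds were applied to a genetically altered yeast strain carrying a cell-cycle control defect. Growth inhibition was scored against vehicle-treated controls.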
# [12] = NCI Yeast Anticancer Drug Screen. Data for the wt2 strain (AID 169);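 also: 0% = growth of vehicle-treated yeast cultures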; settings: S. cerevisiae wt2 strain growth inhibition, active compounds read high
# How it was run: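 This strain belongs to a panel of yeast strains with defined genetic alterations in DNA damage repair or cell cycle control. Compounds are applied, and growth inhibition is measured against vehicle-treated cultures.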
# [13] = NCI Yeast Anticancer Drug Screen. Data for the mlh1 strain (AID 171);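 also: 0% = growth of vehicle-treated control cultures of the same strain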; settings: S. cerevisiae mlh1 strain growth inhibition, active compounds read high
# How it was run: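 Growth of the mutant yeast strain after compound exposure, expressed as inhibition relative to vehicle-only controls.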
# [14] = NCI Yeast Anticancer Drug Screen. Data for the sgs1 strain (AID 173);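 also: 0% = growth of vehicle-only control cultures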; settings: S. cerevisiae sgs1 mutant, active compounds read high
# How it was run: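 Growth of a yeast strain bearing a defined genetic alteration is measured after compound treatment. Inhibition is expressed relative to vehicle-only controls.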
# [15] = NCI Yeast Anticancer Drug Screen. Data for the mlh1 rad18 strain (AID 175); settings: S. cerevisiae mlh1 rad18 strain growth inhibition, active compounds read high
# How it was run: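 Read-out is yeast growth inhibition, calculated against vehicle-only controls. The compound was applied to a strain engineered with DNA damage repair alterations.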
# [16] = NCI Yeast Anticancer Drug Screen. Data for the rad18 strain (AID 177); settings: S. cerevisiae rad18 mutant growth inhibition, active compounds read high
# How it was run: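 Growth of the mutant yeast strain after compound exposure, normalised to vehicle-only cultures.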
# [17] = at 5.0 µM (retest, dose inferred, filed as 0.5)
# [18] = at 50.0 µM (retest, dose inferred, filed as 5.0)
smiles,measurement,setting,value
Clc1ccc(/C(=C\c2ccccc2)Cn2ccnc2)cc1,growth inhibition,[1]; at 1.2 µM,18%
same,growth inhibition,[1]; at 3.7 µM,34%
same,growth inhibition,[1]; at 11.0 µM,53%
same,growth inhibition,[1]; at 33.0 µM,86% (active)
same,growth inhibition,[1]; at 100.0 µM,76% (active)
same,growth inhibition,[2]; at 1.2 µM,9%
same,growth inhibition,[2]; at 3.7 µM,12%
same,growth inhibition,[2]; at 11.0 µM,28%
same,growth inhibition,[2]; at 33.0 µM,20%
same,growth inhibition,[2]; at 100.0 µM,39%
same,growth inhibition,[3]; at 1.2 µM,26%
same,growth inhibition,[3]; at 3.7 µM,54%
same,growth inhibition,[3]; at 11.0 µM,92% (active)
same,growth inhibition,[3]; at 33.0 µM,95% (active)
same,growth inhibition,[3]; at 100.0 µM,96% (active)
same,growth inhibition,[4]; at 1.2 µM,14%
same,growth inhibition,[4]; at 3.7 µM,22%
same,growth inhibition,[4]; at 11.0 µM,60%
same,growth inhibition,[4]; at 33.0 µM,71% (active)
same,growth inhibition,[4]; at 100.0 µM,87% (active)
same,growth inhibition,[5]; at 1.2 µM,22%
same,growth inhibition,[5]; at 3.7 µM,34%
same,growth inhibition,[5]; [17],52%
same,growth inhibition,[5]; at 11.0 µM,54%
same,growth inhibition,[5]; at 33.0 µM,84% (active)
same,growth inhibition,[5]; [18],92% (active)
same,growth inhibition,[5]; at 50.0 µM,79% (active)
same,growth inhibition,[5]; at 100.0 µM,85% (active)
same,growth inhibition,[6]; at 1.2 µM,11%
same,growth inhibition,[6]; at 3.7 µM,21%
same,growth inhibition,[6]; [17],-14%
same,growth inhibition,[6]; at 11.0 µM,37%
same,growth inhibition,[6]; at 33.0 µM,54%
same,growth inhibition,[6]; [18],88% (active)
same,growth inhibition,[6]; at 50.0 µM,82.3% (active)
same,growth inhibition,[6]; at 100.0 µM,67%
same,growth inhibition,[7]; at 1.2 µM,38%
same,growth inhibition,[7]; at 3.7 µM,51%
same,growth inhibition,[7]; at 11.0 µM,68%
same,growth inhibition,[7]; at 33.0 µM,81% (active)
same,growth inhibition,[7]; at 100.0 µM,80% (active)
same,growth inhibition,[8]; [17],30%
same,growth inhibition,[8]; [18],95% (active)
same,growth inhibition,[8]; at 50.0 µM,79.7% (active)
same,growth inhibition,[9]; at 1.2 µM,11%
same,growth inhibition,[9]; at 3.7 µM,21%
same,growth inhibition,[9]; at 11.0 µM,48%
same,growth inhibition,[9]; at 33.0 µM,75% (active)
same,growth inhibition,[9]; at 100.0 µM,74% (active)
same,growth inhibition,[10]; [17],26%
same,growth inhibition,[10]; [18],92% (active)
same,growth inhibition,[10]; at 50.0 µM,73.2% (active)
same,growth inhibition,[11]; at 1.2 µM,10%
same,growth inhibition,[11]; at 3.7 µM,32%
same,growth inhibition,[11]; [17],51%
same,growth inhibition,[11]; at 11.0 µM,44%
same,growth inhibition,[11]; at 33.0 µM,72% (active)
same,growth inhibition,[11]; [18],97% (active)
same,growth inhibition,[11]; at 50.0 µM,88.2% (active)
same,growth inhibition,[11]; at 100.0 µM,89% (active)
same,growth inhibition,[12]; at 1.2 µM,20%
same,growth inhibition,[12]; at 3.7 µM,29%
same,growth inhibition,[12]; at 11.0 µM,46%
same,growth inhibition,[12]; at 33.0 µM,54%
same,growth inhibition,[12]; at 100.0 µM,77% (active)
same,growth inhibition,[13]; at 1.2 µM,5%
same,growth inhibition,[13]; at 3.7 µM,19%
same,growth inhibition,[13]; at 11.0 µM,39%
same,growth inhibition,[13]; at 33.0 µM,51%
same,growth inhibition,[13]; at 100.0 µM,74% (active)
same,growth inhibition,[14]; at 1.2 µM,44%
same,growth inhibition,[14]; at 3.7 µM,54%
same,growth inhibition,[14]; at 11.0 µM,69%
same,growth inhibition,[14]; at 33.0 µM,90% (active)
same,growth inhibition,[14]; at 100.0 µM,83% (active)
same,growth inhibition,[15]; [17],42%
same,growth inhibition,[15]; [18],94% (active)
same,growth inhibition,[15]; at 50.0 µM,78.6% (active)
same,growth inhibition,[16]; at 1.2 µM,46%
same,growth inhibition,[16]; at 3.7 µM,64%
same,growth inhibition,[16]; at 11.0 µM,81% (active)
same,growth inhibition,[16]; at 33.0 µM,93% (active)
same,growth inhibition,[16]; at 100.0 µM,92% (active)
Cc1cc2nc3ccccc3n2c2ccccc12,growth inhibition,[1]; at 1.2 µM,-33%
same,growth inhibition,[1]; at 3.7 µM,-33%
same,growth inhibition,[1]; at 11.0 µM,-56%
same,growth inhibition,[1]; at 33.0 µM,-11%
same,growth inhibition,[1]; at 100.0 µM,41%
same,growth inhibition,[2]; at 1.2 µM,-53%
same,growth inhibition,[2]; at 3.7 µM,-48%
same,growth inhibition,[2]; at 11.0 µM,-39%
same,growth inhibition,[2]; at 33.0 µM,-31%
same,growth inhibition,[2]; at 100.0 µM,-8%
same,growth inhibition,[3]; at 1.2 µM,-49%
same,growth inhibition,[3]; at 3.7 µM,-24%
same,growth inhibition,[3]; at 11.0 µM,-21%
same,growth inhibition,[3]; at 33.0 µM,28%
same,growth inhibition,[3]; at 100.0 µM,63%
same,growth inhibition,[4]; at 1.2 µM,-25%
same,growth inhibition,[4]; at 3.7 µM,4%
same,growth inhibition,[4]; at 11.0 µM,6%
same,growth inhibition,[4]; at 33.0 µM,37%
same,growth inhibition,[4]; at 100.0 µM,61%
same,growth inhibition,[5]; at 1.2 µM,2%
same,growth inhibition,[5]; at 3.7 µM,-7%
same,growth inhibition,[5]; [17],0%
same,growth inhibition,[5]; at 11.0 µM,5%
same,growth inhibition,[5]; at 33.0 µM,64%
same,growth inhibition,[5]; [18],86% (active)
same,growth inhibition,[5]; at 50.0 µM,41%
same,growth inhibition,[5]; at 100.0 µM,91% (active)
same,growth inhibition,[6]; at 1.2 µM,-45%
same,growth inhibition,[6]; at 3.7 µM,-45%
same,growth inhibition,[6]; [17],-11%
same,growth inhibition,[6]; at 11.0 µM,-41%
same,growth inhibition,[6]; at 33.0 µM,-30%
same,growth inhibition,[6]; [18],39%
same,growth inhibition,[6]; at 50.0 µM,56.1%
same,growth inhibition,[6]; at 100.0 µM,8%
same,growth inhibition,[7]; at 1.2 µM,-21%
same,growth inhibition,[7]; at 3.7 µM,-37%
same,growth inhibition,[7]; at 11.0 µM,-36%
same,growth inhibition,[7]; at 33.0 µM,-23%
same,growth inhibition,[7]; at 100.0 µM,35%
same,growth inhibition,[8]; [17],-10%
same,growth inhibition,[8]; [18],29%
same,growth inhibition,[8]; at 50.0 µM,66.7%
same,growth inhibition,[9]; at 1.2 µM,-32%
same,growth inhibition,[9]; at 3.7 µM,-24%
same,growth inhibition,[9]; at 11.0 µM,-30%
same,growth inhibition,[9]; at 33.0 µM,-7%
same,growth inhibition,[9]; at 100.0 µM,37%
same,growth inhibition,[10]; [17],2%
same,growth inhibition,[10]; [18],60%
same,growth inhibition,[10]; at 50.0 µM,52.6%
same,growth inhibition,[11]; at 1.2 µM,-15%
same,growth inhibition,[11]; at 3.7 µM,-7%
same,growth inhibition,[11]; [17],5%
same,growth inhibition,[11]; at 11.0 µM,-6%
same,growth inhibition,[11]; at 33.0 µM,5%
same,growth inhibition,[11]; [18],50%
same,growth inhibition,[11]; at 50.0 µM,69%
same,growth inhibition,[11]; at 100.0 µM,44%
same,growth inhibition,[12]; at 1.2 µM,-57%
same,growth inhibition,[12]; at 3.7 µM,-45%
same,growth inhibition,[12]; at 11.0 µM,-51%
same,growth inhibition,[12]; at 33.0 µM,-23%
same,growth inhibition,[12]; at 100.0 µM,45%
same,growth inhibition,[13]; at 1.2 µM,-33%
same,growth inhibition,[13]; at 3.7 µM,-27%
same,growth inhibition,[13]; at 11.0 µM,-7%
same,growth inhibition,[13]; at 33.0 µM,53%
same,growth inhibition,[13]; at 100.0 µM,80% (active)
same,growth inhibition,[14]; at 1.2 µM,-43%
same,growth inhibition,[14]; at 3.7 µM,-35%
same,growth inhibition,[14]; at 11.0 µM,-40%
same,growth inhibition,[14]; at 33.0 µM,-29%
same,growth inhibition,[14]; at 100.0 µM,-13%
same,growth inhibition,[15]; [17],6%
same,growth inhibition,[15]; [18],78% (active)
same,growth inhibition,[15]; at 50.0 µM,65.9%
same,growth inhibition,[16]; at 1.2 µM,-24%
same,growth inhibition,[16]; at 3.7 µM,-23%
same,growth inhibition,[16]; at 11.0 µM,-10%
same,growth inhibition,[16]; at 33.0 µM,-8%
same,growth inhibition,[16]; at 100.0 µM,29%
